# Assay results reported in article PMC5540273 (PLoS ONE, 2017).
# Test system: SIK
# Settings: concentration: 1 μM, replicates: in singlicate; n = 1
# 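Further: KINOMEscan kinase panel screen.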
row,SMILES,%Inh
1,CN(c1ccc(NC(=O)Nc2cc(C(F)(F)F)ccc2F)cc1)c1ccnc(Nc2ccc(S(N)(=O)=O)cc2)n1 [GW809893],22%
2,Nc1ncnc2c1nc(-c1ccccc1)n2-c1ccccc1 [SKF-97293],8%
3,CN1CCN(CCCNc2nccc(-c3c(-c4ccc(F)cc4)nn4cc(C(F)(F)F)ccc34)n2)CC1 [GW621581],0%
4,O=C(Nc1cccc(-c2nn3ccccc3c2-c2ccnc(Nc3cccc(C(F)(F)F)c3)n2)c1)c1c(F)cccc1F [GSK292658],9%
5,COc1cc(Nc2nccc(N3CCC(NC(=O)Nc4cccc(C(C)=O)c4)C3)n2)cc(OC)c1OC (stereo not shown) [GSK1379753],0%
6,Cl.Cl.NCC(C(=O)Nc1cc(Br)c(-c2ccnc3[nH]ccc23)s1)c1ccccc1 (stereo not shown) [GSK1269851],0%
7,COc1ccc(Nc2nccc(NCCNC(=O)c3cc4ccccc4s3)n2)cc1 [GSK1379896],0%
8,Cc1ccc(F)c(C(=O)Nc2cccc(-c3nn4ccccc4c3-c3ccnc(Nc4cccc(F)c4)n3)c2)c1F [GSK361061],68%
9,Cl.Cl.NCC(NC(=O)c1cc(-c2ccccc2)c(-c2ccnc3[nH]ccc23)s1)c1ccccc1 (stereo not shown) [GSK1321561],11%
10,Cc1cccc(Nc2nc(N[C@H]3CCNC3)ncc2C(N)=O)c1.Cl [GSK2197149],35%
11,COc1cccc(C2=C(Nc3ccc(Cl)c(C(=O)O)c3)C(=O)NC2=O)c1 [SB-390769],0%
12,O=C(Nc1cccc(-c2nn3ccccc3c2-c2ccnc(Nc3cccc(F)c3)n2)c1)c1c(F)ccc(F)c1Cl [GSK357952],34%
13,COc1cccc(NC(=O)NC2CCN(c3ccnc(Nc4cc(OC)c(OC)c(OC)c4)n3)C2)c1 (stereo not shown) [GSK1379763],0%
14,O=c1[nH]cc(-c2ccc(N3CCOCC3)cc2)c2sc(-c3cn[nH]c3)cc12 [GSK2276055],0%
15,CC(C)(C)c1ccc2nccc(Nc3cccc(O)c3)c2c1 [GW856795],0%
16,COc1ccc(Nc2nccc(N3CCC(NC(=O)Nc4cccc(OC)c4)C3)n2)cc1 (stereo not shown) [GSK1379742],0%
17,CCS(=O)(=O)c1ccc(OC)c(Nc2nccc(-c3c(-c4cccc(NC(=O)c5c(F)cccc5F)c4)nn4ncccc34)n2)c1 [GSK326180],3%
18,CC(C)c1nc(-c2cccc(NS(=O)(=O)c3c(F)cccc3F)c2F)c(-c2ccnc(Nc3ccc(N4CCOCC4)nc3)n2)s1 [GSK2008607],99.5%
19,Fc1ccc(-c2ncn(C3CCNCC3)c2-c2ccnc(Oc3ccc(-c4ccccc4)cc3)n2)cc1 [SB-245391],12%

row,SMILES,%Inh
1,O=C(Nc1n[nH]c2cc(-c3ccoc3)ccc12)C1CC1 [SB-738481],0%
2,Nc1ncc(-c2cccnc2)c2scc(-c3ccc4c(c3)CCN4C(=O)Cc3ccccc3)c12 [GSK683281],19%
3,Nc1ncc(-c2ccc3nccc(-c4ccncc4)c3c2)cc1S(=O)(=O)N1CCOCC1 [GSK1627798],0%
4,C[C@@H]1CC[C@@H](C(=O)Nc2ccccc2)CN1c1cc(-c2ccc3c(N)n[nH]c3c2)nc(N)n1 [GSK2286062],0%
5,Cn1cc(-c2ccc3c(c2)CCN3C(=O)Cc2cccc(F)c2)c2c(N)ncnc21 [GSK2603358],4%
6,Cc1ccc(C(=O)N2CC[C@@H](O)C2)cc1-n1c(C)cc(OCc2ccc(F)cc2F)c(Br)c1=O,4%
7,CN1CCN(Cc2cccc(-c3ccc4c(Nc5ccc(Oc6ccccc6)cc5)ccnc4c3)c2)CC1 [GW578342],0%
8,CN(C)S(=O)(=O)c1cc(-c2ccc3nccc(-c4cccc(S(N)(=O)=O)c4)c3c2)cnc1N [GSK1669921],0%
9,COc1cc(Nc2nccc(-c3c(-c4cccc(NC(=O)c5c(F)cccc5F)c4)nn4ncccc34)n2)cc(OC)c1OC [GSK327238],78%
10,COCCOCCOc1cc2ncc3c4ccc(C#N)cc4[nH]c3c2cc1OC,13%
11,Cc1ccc(C(=O)Nc2ccc(Nc3ccnc4cc(-c5nccs5)ccc34)cc2O)cc1.Cl [GW494702],4%
12,CC(=O)N1CCN(c2ccc(Nc3nccc(-c4sc(C(C)C)nc4-c4cccc(NS(=O)(=O)c5cccc(Cl)c5)c4)n3)cn2)CC1 [GSK1660437],99%
13,COc1cccc(C(=O)Nc2cccc(Oc3ccc4nc(NC(=O)C5CC5)cn4n3)c2)c1,63%
14,Cc1cccc(NC(=O)Nc2ccc(Oc3ncnc4ccn(C)c34)cc2)c1,10%
15,Cc1ccc(S(=O)(=O)Nc2ccc(Nc3nccc(Nc4cccc5[nH]ncc45)n3)cc2)cc1 [GSK581271],36%
16,O=C(Nc1ccccc1F)NC1CCN(c2ccnc(Nc3ccc(F)cc3)n2)CC1 [GSK1379800],3%
17,Nc1n[nH]c2cnc(-c3ccccc3)cc12 [SB-642124],0%
18,c1ccc(-c2n[nH]cc2Nc2ccnc3ccccc23)nc1 [GW694077],0%
